# Assay results reported in PubChem BioAssay.
# A number with no mark means an inactive call. Where a call stands in place of a potency, no number is given. For some assays here: Potency and affinity values are given separately. Activity calls are given as the source filed them. Unless noted, how the calls were made is not given here.
# Legend:
# [1] = antimalarial activity against Dd2 strain (AID 2302;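 active means growth inhibition above 50% at the single 2 µM test dose, taken to imply half-maximal potency below 2 µM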); details: P. falciparum Dd2 in RBCs, LDH growth readout, 72 h; at 2 µM; active compounds read high
# [2] = human hepatoma cell viability loss – ATP luminescence, cytotoxicity control for P. falciparum antimalarial project, primary screen (AID 2303;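 active means inhibition above 50%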); details: HepG2 viability, 24-48 h, at 10 µM, active compounds read high
# [3] = biological target: L-lactate dehydrogenase (Plasmodium falciparum (isolate CDC / Honduras)) (UniProt Q27743); test: PfLDH activity inhibition – cell lysate, 3D7 strain, counter-screen for P. falciparum growth inhibition project (AID 2304); details: P. falciparum 3D7 crude extract, LDH APAD/NBT absorbance; at 2 µM; active compounds read high
# L-lactate dehydrogenase (Plasmodium falciparum (isolate CDC / Honduras)), sequence (Q27743 whole entry, looked up): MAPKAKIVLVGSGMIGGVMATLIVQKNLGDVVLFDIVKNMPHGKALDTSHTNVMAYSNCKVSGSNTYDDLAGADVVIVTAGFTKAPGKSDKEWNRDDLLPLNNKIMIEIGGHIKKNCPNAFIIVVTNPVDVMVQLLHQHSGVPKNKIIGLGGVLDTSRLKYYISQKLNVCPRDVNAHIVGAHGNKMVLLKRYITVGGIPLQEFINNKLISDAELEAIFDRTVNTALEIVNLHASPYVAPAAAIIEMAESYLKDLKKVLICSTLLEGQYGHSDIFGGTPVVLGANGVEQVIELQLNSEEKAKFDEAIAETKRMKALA
# [4] = inhibition of 3D7 malaria parasite growth – strain 3D7 (AID 2306); details: P. falciparum 3D7 erythrocytic growth, LDH absorbance, 72 h; at 2 µM; active compounds read high
# [5] = biological target: Calcium-dependent protein kinase 1 (Plasmodium falciparum (isolate 3D7)) (UniProt P62344); test: PfCDPK1 kinase inhibitors, biochemical, TCAMS library (AID 1159585; cut-off not given, nearly all actives have IC50 up to about 0.98 µM;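 further: inhibitors leave more ATP so luminescence rises with inhibition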); details: recombinant PfCDPK1, Kinase-Glo ATP depletion luminescence
# Calcium-dependent protein kinase 1 (Plasmodium falciparum (isolate 3D7)), sequence (P62344 whole entry, looked up): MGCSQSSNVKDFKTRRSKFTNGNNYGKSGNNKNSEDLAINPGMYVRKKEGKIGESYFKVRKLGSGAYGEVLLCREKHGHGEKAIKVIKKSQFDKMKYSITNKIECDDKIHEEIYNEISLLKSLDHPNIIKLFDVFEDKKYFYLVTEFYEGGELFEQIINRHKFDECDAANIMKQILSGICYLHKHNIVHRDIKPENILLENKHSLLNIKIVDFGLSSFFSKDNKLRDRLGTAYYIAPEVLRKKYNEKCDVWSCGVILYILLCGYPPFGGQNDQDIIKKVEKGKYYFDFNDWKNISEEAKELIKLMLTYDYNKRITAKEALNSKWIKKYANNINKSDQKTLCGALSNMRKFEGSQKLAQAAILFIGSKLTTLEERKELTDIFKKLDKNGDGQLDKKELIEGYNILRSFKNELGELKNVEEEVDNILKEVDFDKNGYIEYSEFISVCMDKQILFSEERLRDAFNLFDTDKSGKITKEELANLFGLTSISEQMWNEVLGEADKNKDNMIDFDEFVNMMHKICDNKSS
# [6] = biological target: Plasmodium falciparum protein kinase 6 (PK6, PF3D7_1337100) (UniProt Q8IDW1); test: PfPK6 kinase inhibitors, biochemical, TCAMS library (AID 1159586); details: recombinant PfPK6, Kinase-Glo ATP depletion luminescence
# Plasmodium falciparum protein kinase 6 (PK6, PF3D7_1337100), sequence (Q8IDW1 1-305): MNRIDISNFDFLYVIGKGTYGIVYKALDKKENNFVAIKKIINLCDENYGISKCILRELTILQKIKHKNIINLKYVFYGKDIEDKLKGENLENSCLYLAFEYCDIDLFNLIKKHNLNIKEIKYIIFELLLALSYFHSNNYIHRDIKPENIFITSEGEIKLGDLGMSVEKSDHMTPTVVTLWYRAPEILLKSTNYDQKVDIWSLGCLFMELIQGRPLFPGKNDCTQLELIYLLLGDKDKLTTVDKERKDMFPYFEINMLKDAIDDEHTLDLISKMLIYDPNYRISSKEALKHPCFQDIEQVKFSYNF
# [7] = biological target: Protein kinase 7 (PK7), Plasmodium falciparum 3D7 (PF3D7_0213400) (UniProt Q7YTF7); test: inhibition of Plasmodium PK7 catalytic activity – biochemical, TCAMS antimalarial set, Kinase-Glo luminescence (AID 1159587); details: recombinant PfPK7, Kinase-Glo ATP depletion luminescence
# Protein kinase 7 (PK7), Plasmodium falciparum 3D7 (PF3D7_0213400), sequence (Q7YTF7 1-343): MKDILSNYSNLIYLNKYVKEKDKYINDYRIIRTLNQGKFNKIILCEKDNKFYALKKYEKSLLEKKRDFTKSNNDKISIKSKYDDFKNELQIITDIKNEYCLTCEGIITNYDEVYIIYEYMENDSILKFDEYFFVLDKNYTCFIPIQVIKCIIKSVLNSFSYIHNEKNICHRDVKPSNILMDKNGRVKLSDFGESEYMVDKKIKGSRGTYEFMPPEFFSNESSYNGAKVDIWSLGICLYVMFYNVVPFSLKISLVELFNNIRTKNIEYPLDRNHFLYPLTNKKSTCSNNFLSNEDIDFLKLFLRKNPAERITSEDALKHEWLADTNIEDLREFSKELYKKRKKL
# [8] = biological target: Calcium-dependent protein kinase 4 (Plasmodium falciparum (isolate 3D7)) (UniProt Q8IBS5); test: PfCDPK4 kinase inhibitors, biochemical, TCAMS library (AID 1159588; cut-off not given, nearly all actives have IC50 up to about 0.91 µM); details: recombinant PfCDPK4, Kinase-Glo ATP depletion luminescence
# Calcium-dependent protein kinase 4 (Plasmodium falciparum (isolate 3D7)), sequence (Q8IBS5 whole entry, looked up): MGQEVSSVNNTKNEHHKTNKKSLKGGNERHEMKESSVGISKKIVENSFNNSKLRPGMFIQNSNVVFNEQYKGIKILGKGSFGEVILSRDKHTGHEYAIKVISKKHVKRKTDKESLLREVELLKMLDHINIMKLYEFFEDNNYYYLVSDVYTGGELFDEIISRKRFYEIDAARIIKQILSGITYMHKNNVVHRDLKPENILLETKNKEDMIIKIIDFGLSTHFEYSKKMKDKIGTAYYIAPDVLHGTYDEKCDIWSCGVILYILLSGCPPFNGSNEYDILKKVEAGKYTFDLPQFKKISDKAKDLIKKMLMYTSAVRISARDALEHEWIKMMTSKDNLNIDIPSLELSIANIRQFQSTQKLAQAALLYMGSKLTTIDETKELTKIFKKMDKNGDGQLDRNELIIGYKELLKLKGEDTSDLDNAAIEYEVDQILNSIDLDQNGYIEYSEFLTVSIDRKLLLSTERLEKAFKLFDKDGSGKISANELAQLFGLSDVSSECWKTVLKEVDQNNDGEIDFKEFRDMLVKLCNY
SMILES,growth inhibition [1],inhibition [2],inhibition [3] [%],growth inhibition [4],outcome [5],outcome [6],outcome [7],outcome [8]
Cc1cc(NN=CC=Cc2ccccc2)c2cc(F)ccc2n1,36%,8%,-2,101% (active),inactive,inactive,inactive,inactive
CCC1CN(S(=O)(=O)c2ccc3c(c2)NC(=O)CC(=O)N3)c2cc(Cl)ccc2O1 (stereo not given),65% (active),-9%,-5,99% (active),inactive,inactive,inactive,inactive
CN1CCN(CCCN(Cc2csc(-c3ccc(CNCc4ccccc4)cc3)n2)C(=O)c2cc(F)cc(F)c2)CC1,53% (active),60% (active),-2,97% (active),inactive,inactive,inactive,inactive
c1ccc(-c2csc(Nc3nc4cc5c(cc4s3)OCO5)n2)nc1,99% (active),46%,-3,81% (active),inactive,inactive,inactive,inactive
CCCCOc1ccc(C(O)C(CN2CCCCC2)c2ccccc2)cc1 (stereo not given),84% (active),7%,3,90% (active),inactive,inactive,inactive,inactive
O=C(/C=C/c1ccc(Cl)c(Cl)c1)NCCCCCN1CCCN(C(=O)Nc2cccc(C(F)(F)F)c2)CC1,-2%,45%,1,96% (active),inactive,inactive,inactive,inactive
CN(CC1CCC(NC(=O)/C=C/c2ccc(Cl)c(Cl)c2)CC1)C1CCC(c2c[nH]c3ccccc23)CC1 (stereo not given),53% (active),53% (active),-3,99% (active),inactive,inactive,inactive,inactive
c1ccc(CNc2nc(NCCN3CCCCC3)nc3ccccc23)cc1,8%,19%,-11,87% (active),inactive,inactive,inactive,inactive
CC(=O)Nc1cccc(/C=C/C(=O)N2CCC(N3CCCCC3)CC2)c1,0%,1%,1,96% (active),inactive,inactive,inactive,inactive
c1cncc(-c2cc(N3CCCCC3)nc(-c3ccncc3)n2)c1,46%,18%,2,99% (active),inactive,inactive,inactive,inactive
COc1ccccc1NC(=O)Nc1ccc(-c2ccc(-c3nc4ccc(C(F)(F)F)cc4[nH]3)cc2)cc1,61% (active),52% (active),3,101% (active),inactive,inactive,inactive,inactive
COc1ccc2c(CCNc3nc(SC)ncc3C(=O)NCCc3ccc(F)cc3)c[nH]c2c1,49%,3%,-1,91% (active),inactive,inactive,inactive,inactive
N#Cc1ccc2c(c1)CCN(CCC1CCC(NC(=O)c3cc4cccc(Cl)c4[nH]3)CC1)CC2 (stereo not given),78% (active),34%,0,99% (active),inactive,inactive,inactive,inactive
CCN(CC)CCN(Cc1ccc(-c2ccc(C(F)(F)F)cc2)cc1)C(=O)Cn1c(/C=C/c2ccco2)nc(=O)c2ccccc21,86% (active),28%,-2,94% (active),inactive,inactive,inactive,inactive
O=C(NCC1CCC(C(=O)NC2CCCc3ccccc32)CC1)c1ccc(O)c(-c2ccc(Cl)c(Cl)c2)c1 (stereo not given),86% (active),-5%,-4,93% (active),inactive,inactive,inactive,inactive
COc1ccc2ccccc2c1CON1C(N)=NC(N)=NC1(C)C,5%,25%,-7,94% (active),inactive,inactive,inactive,inactive
CCN(CC)C(=NCCCCCCN=C(NC(N)=NCc1ccc(Cl)cc1)N(CC)CC)NC(N)=NCc1ccc(Cl)cc1,100% (active),18%,-3,100% (active),inactive,inactive,inactive,inactive
COc1ccc(CC2(CO)CCN(Cc3ccc(O)c(Cl)c3)CC2)cc1,14%,-6%,-2,98% (active),inactive,inactive,inactive,inactive
COc1cc(F)c2ncc(Cl)c(C(O)CN3CCC(NC(=O)c4ccc5c(n4)NC(=O)CO5)CC3)c2c1 (stereo not given),100% (active),22%,-1,102% (active),inactive,inactive,inactive,inactive
O=S(=O)(Nc1cccc(CCN2CCC(N3CCCCC3)CC2)c1)c1ccc(Cl)cc1,23%,18%,-1,94% (active),inactive,inactive,inactive,inactive

SMILES,growth inhibition [1],inhibition [2],inhibition [3] [%],growth inhibition [4],outcome [5],outcome [6],outcome [7],outcome [8]
O=C(Nc1cccc(C(F)(F)F)c1)Nc1ccc(Cl)c(C(F)(F)F)c1,99% (active),-4%,-6,99% (active),inactive,inactive,inactive,inactive
CN(C)c1ccc(CN2CCCCC(NC(=O)c3cc(-c4ccccc4F)cs3)C2)cc1 (stereo not given),28%,13%,5,100% (active),inactive,inactive,inactive,inactive
COc1ccc(-c2nc3c4cc(I)ccc4c4ccccc4c3[nH]2)cc1,16%,4%,-3,96% (active),inactive,inactive,inactive,inactive
COc1ccc2ccc(F)c(CC(=O)N3CCOC(CNCc4cccc(-c5ccc(F)cc5)n4)C3)c2n1 (stereo not given),1%,5%,6,92% (active),inactive,inactive,inactive,inactive
COc1ccc(-c2cnc(N)c(-c3ccc(O)c(OC)c3)c2)cn1,98% (active),23%,-1,97% (active),inactive,inactive,inactive,inactive
CC(C)C(=O)NC(c1ccc(Cl)cc1)c1ccc2cccnc2c1O (stereo not given),70% (active),53% (active),3,91% (active),inactive,inactive,inactive,inactive
CN(C)CC(=O)NCC(NCCCNc1cc(=O)c2ccccc2[nH]1)c1cc(Br)cc(Br)c1 (stereo not given),2%,6%,1,98% (active),inactive,inactive,inactive,inactive
CN1CCN(S(=O)(=O)c2cccc(Nc3nccc(N(C)c4ccc5c(c4)nc(NC(=O)c4cccs4)n5C)n3)c2)CC1,59% (active),25%,-6,99% (active),inactive,inactive,inactive,inactive
CC(C)C[C@@H](NC(=O)NC1CCC(CCN2[C@@H]3CC[C@H]2CC(OC(=O)C(CO)c2ccccc2)C3)CC1)C(O)(c1ccccc1)c1ccccc1 (stereo not given in full),71% (active),21%,-6,95% (active),inactive,inactive,inactive,inactive
COc1ccc2nccc(NN=Cc3cccc(F)c3)c2c1,65% (active),13%,2,102% (active),inactive,inactive,inactive,inactive
Cc1cc2c(cc1C(F)(F)F)N(C(=O)Nc1cc(OCCN(C)C)cc(C(F)(F)F)c1)CC2,19%,16%,0,101% (active),inactive,inactive,inactive,inactive
CC(C)CCN(Cc1cncn1Cc1cccc(C(F)(F)F)c1)C(=O)c1cncc(-c2ccccc2)c1,4%,15%,-3,100% (active),inactive,inactive,inactive,inactive
COc1ccc(-c2cccc(CNC3CCN(CC4Cn5c(=O)ccc6ccc(F)c4c65)CC3)c2)cc1 (stereo not given),74% (active),22%,0,101% (active),inactive,inactive,inactive,inactive
COc1nc2c(CCN3CCC(NCc4ccc5c(c4)NC(=O)CO5)CC3)c(Cl)cnc2cc1F,21%,15%,6,99% (active),inactive,inactive,inactive,inactive
CCCCCCCCCc1c(C)[nH]c2ccccc2c1=O,96% (active),-16%,7,97% (active),inactive,inactive,inactive,inactive
CCNc1cc(C(=O)N[C@@H](Cc2ccccc2Cl)[C@H](O)CNC2CCCCC2)cc(N2CCCCS2(=O)=O)c1,97% (active),6%,0,99% (active),inactive,inactive,inactive,inactive
c1ccc(CNCc2ccc(-c3cccc(-c4nc5ccccc5[nH]4)c3)cc2)cc1,78% (active),55% (active),-2,101% (active),inactive,inactive,inactive,inactive
CCNc1cc(C)nc(Nc2ccc(NS(=O)(=O)c3cc(OC)ccc3OC)cc2)n1,36%,56% (active),-1,100% (active),inactive,inactive,inactive,inactive
COc1ccc2cc(C(=O)Nc3ccc4c(c3)CCN(C3CCC3)CC4)ccc2c1,9%,34%,2,101% (active),inactive,inactive,inactive,inactive
CCN(CC)CCN(Cc1ccc(-c2ccc(C(F)(F)F)cc2)cc1)C(=O)Cn1c(CCc2ccc(F)c(F)c2F)nc(=O)c2ccccc21,66% (active),38%,-10,97% (active),inactive,inactive,inactive,inactive
